In all, about 310,000 compounds went through this assay and about 2,200 (0.71%) showed an effect of 50% or more. Effects have a minus sign here. The sample holds strong results, similar compounds and a random draw of the others, so the mix is not that of the screen.

Results on 24 molecules are retold here after paper PMC4336329 (PLoS ONE, 2015).

The target in this assay is human ether-à-go-go-related gene (hERG) potassium channel (human, UniProt Q12809). Kind of assay: primary screen, population patch clamp on CHO cells stably expressing hERG; higher = less effect of the substance.
human ether-à-go-go-related gene (hERG) potassium channel, sequence (Q12809 whole entry, looked up): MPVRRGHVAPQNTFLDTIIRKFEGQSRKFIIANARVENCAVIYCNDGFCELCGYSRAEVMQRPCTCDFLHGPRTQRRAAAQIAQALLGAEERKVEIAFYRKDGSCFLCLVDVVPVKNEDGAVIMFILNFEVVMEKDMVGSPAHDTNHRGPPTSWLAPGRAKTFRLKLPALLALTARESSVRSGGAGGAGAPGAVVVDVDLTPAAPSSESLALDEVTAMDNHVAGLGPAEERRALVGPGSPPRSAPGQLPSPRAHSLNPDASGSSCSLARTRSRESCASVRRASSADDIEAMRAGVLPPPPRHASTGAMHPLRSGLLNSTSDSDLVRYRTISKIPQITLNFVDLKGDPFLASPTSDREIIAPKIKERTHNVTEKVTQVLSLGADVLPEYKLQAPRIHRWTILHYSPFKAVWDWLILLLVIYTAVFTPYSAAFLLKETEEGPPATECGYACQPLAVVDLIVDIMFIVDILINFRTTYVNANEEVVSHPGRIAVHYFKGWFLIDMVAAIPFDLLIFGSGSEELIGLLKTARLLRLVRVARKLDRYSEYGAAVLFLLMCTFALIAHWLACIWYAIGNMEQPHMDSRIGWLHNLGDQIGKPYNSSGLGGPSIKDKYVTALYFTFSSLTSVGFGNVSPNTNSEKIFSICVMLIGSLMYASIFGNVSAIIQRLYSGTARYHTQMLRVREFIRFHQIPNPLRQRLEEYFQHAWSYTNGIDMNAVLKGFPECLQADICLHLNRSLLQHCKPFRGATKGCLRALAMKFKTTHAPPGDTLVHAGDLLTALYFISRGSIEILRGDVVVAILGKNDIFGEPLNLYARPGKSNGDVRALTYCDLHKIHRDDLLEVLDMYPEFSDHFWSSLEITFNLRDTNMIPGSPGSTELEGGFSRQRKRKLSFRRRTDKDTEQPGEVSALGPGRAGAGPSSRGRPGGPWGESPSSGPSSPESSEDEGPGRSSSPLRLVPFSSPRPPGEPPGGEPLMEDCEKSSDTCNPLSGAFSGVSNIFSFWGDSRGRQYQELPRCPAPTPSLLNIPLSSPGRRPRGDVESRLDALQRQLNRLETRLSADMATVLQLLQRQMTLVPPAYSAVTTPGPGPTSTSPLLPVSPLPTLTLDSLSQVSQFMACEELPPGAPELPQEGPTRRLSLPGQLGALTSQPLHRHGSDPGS
On to `CCOC(=O)C1(CC2CC2)CCN(Cc2cnc(-c3ccc(OC)cc3)nc2)CC1`, for which the “hERG current change (%, negative = inhibition) at 1uM” value was found to be 11.7%.

As to `O=C(CN(Cc1ccc(Br)cc1)S(=O)(=O)c1ccccc1)NCC1CCCO1` (stereo not drawn), the “hERG current change (%, negative = inhibition) at 1uM” value was 11.8%. For the molecule `Cl.OC(COc1ccccc1F)CN1CCC(Cc2ccccc2)CC1` (stereo not drawn), the “hERG current change (%, negative = inhibition) at 1uM” value is -55.7%.

For the molecule `CCOC(=O)C1CCCN(C(=O)c2cc(-c3ccccc3)on2)C1` (stereo not drawn), the “hERG current change (%, negative = inhibition) at 1uM” value was 3.94%. Next, `O=C(O)C1CCC(=O)N1C1c2ccccc2Oc2ccccc21` (stereo not drawn): 7.76%. Then `O=C(Nc1c(F)c(F)c(F)c(F)c1F)C1CCCCC1`, with 5.93%; and `CCCN(CCC)CCCNC(=O)c1ccc(CS(=O)(=O)c2c(Cl)cccc2Cl)o1`, with -59.1%. Next, `CC1(C(=O)O)COC(c2ccc([N+](=O)[O-])cc2)OC1` (stereo not drawn): 2.26%; `O=C(Nc1ccnn1C1CCN(CC(O)CO)CC1)C1CCCC1` (stereo not drawn): 12.5%.

For the molecule `CN(CC1CCN(CCc2cccc(C(F)(F)F)c2)CC1)C(=O)c1ccccc1`, the “hERG current change (%, negative = inhibition) at 1uM” value is listed as -56.1%. Then `O=C(CN1CCCCC1)Nc1ccccc1Cl`, with 13.9%; and `N#Cc1cccc(NC(=O)COc2ccc(-n3ccnc3)cc2)c1`, with -51%; and `Cc1cccc2c1-c1sc(C(=O)NCCCN3CCCC(C)C3)cc1CO2` (stereo not drawn), with 16.2%. Next, `COCCn1c(C)cc(C(=O)CSc2nncn2-c2ccccc2)c1C`: 8.85%; `CS(=O)(=O)N1CCN(c2ccccc2NC(=O)c2cc(Br)ccc2Cl)CC1`: -1.64%; `O=C(NCc1ccccc1)/C(=C\c1ccc([N+](=O)[O-])cc1)NC(=O)c1ccco1`: -19.6%. Turning to `CCCn1c2ccccc2c2cnn(CC(=O)NC3CCCC(C)C3C)c(=O)c21` (stereo not drawn), the “hERG current change (%, negative = inhibition) at 1uM” value is listed as 11.4%.

For the molecule `O=c1[nH]cnc2sc(-c3ccccc3)cc12`, the “hERG current change (%, negative = inhibition) at 1uM” value amounted to 6.92%. Next, `CCN(CC)CCn1c(=N)n(CC(O)c2ccco2)c2ccccc21.Cl` (stereo not drawn): -54.6%; `CC(=O)Nc1ccc(NC2CCCCC2NS(=O)(=O)c2ccc(Cl)cc2)cc1` (stereo not drawn): 12%. Next, `CCOC(=O)C1(Cc2ccccc2)CCN(Cc2cccc3c2OCO3)CC1`: 1.36%. Next, `CC(=O)c1cccc(-n2nnnc2SCC(=O)Nc2cc(C)on2)c1`: 12.1%; `O=c1nc(-c2ccccc2)n(-c2ccccc2)c2ncccc12`: 10.8%.

In the case of `O=C(CSc1cccc[n+]1[O-])C12CC3CC(CC(C3)C1)C2`, the “hERG current change (%, negative = inhibition) at 1uM” value worked out at 6.16%.
